Shiga toxin inh: A qHTS for Small Molecule Inhibitors of Shiga Toxin. Vero cells, Shiga toxin protein synthesis inhibition reporter. inhibition, % at 38.7 µM. AID 2315, 2010. 290,000 tested, 9.2% active; in the data active = inhibition mostly above about 28%, no sharp cut-off; inactive = mostly below about 43%; also: 0% is about no effect
CHX counter: Cycloheximide Counterscreen for Small Molecule Inhibitors of Shiga Toxin; max response, %; 300,000 tested, 12% active; cell reporter, cycloheximide protein synthesis inhibition counterscreen; AID 2314, 2010; in the data active = max response mostly above about 13%, no sharp cut-off; inactive = mostly below about 14%; also: read at 38.3 µM for the half of the compounds with a filed dose; 0% is about no effect
FMDV antiviral: High Throughput Screening for Foot and Mouth Disease Virus Antivirals | FMDV antiviral cell-based qHTS | AID 1159524, 2015 | 410,000 tested, 1.2% active | Potency, µM (top dose mostly 57.9 µM), for inactives: at the highest dose activity change, negative = inhibition, hits mostly inhibitors; calls by dose curve; tested in HEK293T cells; also: read-out not given here; potency is read from the fitted curve at half-maximal effect; % is scaled to controls: 0 for no effect and ±100 for the full control effect; nearly all actives have a fitted effect of over 45% in size
Sm TGR block: qHTS Assay for the Inhibitors of Schistosoma Mansoni Peroxiredoxins | Schistosoma mansoni thioredoxin glutathione reductase (TGR), Q962Y6 | purified TGR, DTNB reduction, TNB absorbance 405 nm | Potency, µM (doses to about 114 µM), without a hit: at the highest dose activity change, negative = inhibition, most hits filed as inhibitors | 360,000 tested, 3% active; active = well fitted inhibition curve with a large enough effect; inconclusive = small, poorly fitted or top-dose-only effect; inactive = no such curve, though single readings can be large or run the other way; also: potency is read from the fitted curve at half-maximal effect; % is scaled to controls: 0 for no effect and ±100 for the full control effect; nearly all actives have a fitted effect of over 60% in size
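First, TGR (20 nM dispensed) and NADPH were mixed with compound. Second, a 15 min room-temperature incubation followed. Third, further NADPH and then DTNB were added to start the reaction. Finally, TNB absorbance was monitored kinetically.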
Numbers without * were called inactive; [ ] = dose if it differs, or a comment. Only some compounds are listed: those with a hit (about 12% of all), similar ones and a draw of the others.

Screening O=C(Nc1ccc(-c2cn3c(n2)SCC3)cc1)c1ccc2c(c1)OCO2 returned Shiga toxin inh 53, CHX counter 29, FMDV antiviral 21% and Sm TGR block -9%.
For [O-]/[N+](=C\c1cccc(Br)c1)c1ccccc1 the results were Shiga toxin inh 82*, CHX counter 44*, FMDV antiviral 17% and Sm TGR block 1%.
Screening CCC1CCCCN1S(=O)(=O)c1ccc(N2CCCCS2(=O)=O)cc1 (stereo not given) returned FMDV antiviral 10% and Sm TGR block -6%.
For CCOc1ccc(C(=O)CSc2nnc3ccccn23)cc1 the results were Shiga toxin inh 58*, CHX counter 34*, FMDV antiviral 11% and Sm TGR block -15%.
For O=C(Nc1ccccc1)OCCOc1ccccc1Br the results were Shiga toxin inh 28*, CHX counter 35*, FMDV antiviral 46% and Sm TGR block 0%.
O=C(C1COc2ccccc2O1)N1CCc2ccccc21 (stereo not given) was read as Shiga toxin inh 67*, CHX counter 68* and Sm TGR block -8%.
For O=C(Nc1ccc(Oc2ccc(Cl)cc2)cc1)c1ncn[nH]1 the results were Shiga toxin inh -8, CHX counter -2, FMDV antiviral -11% and Sm TGR block 2%.
Screening COc1ccc(/C=N/NC(=O)c2cccc([N+](=O)[O-])c2)cc1OC returned Shiga toxin inh 17, CHX counter 1 and FMDV antiviral -4%.
O=C(CSc1nnc(Cc2ccccc2)o1)c1ccccc1 was read as Shiga toxin inh 24, CHX counter 32*, FMDV antiviral 29% and Sm TGR block 0%[57.1 µM].
Screening COc1cc(/C=c2\sc3nc(=O)c(-c4ccccc4)nn3c2=O)ccc1OCCC(C)C returned Shiga toxin inh 9, CHX counter -2, FMDV antiviral inconclusive and Sm TGR block -1%.
Screening Cc1nn(CCC(=O)NC(C)C)c(=O)c2nn(-c3ccccc3)c(C)c12 returned FMDV antiviral -13% and Sm TGR block 0%.
CCCOc1cccc(C(=O)Nc2cccnc2)c1 was read as Shiga toxin inh 5, CHX counter 2 and Sm TGR block -11%.
`Cc1ccc(C2=NC(c3ccccc3)=Nc3ccc(Cl)cc3N2)cc1` gave FMDV antiviral 6% and Sm TGR block 0%.
For Cc1oc(S(=O)(=O)N2CCCCC2)cc1NC(=O)Nc1ccc(F)cc1 the results were Shiga toxin inh -2, CHX counter 6, FMDV antiviral 6% and Sm TGR block 10µM*.
CN1CCC(=NNC(=O)CN(c2ccccc2)S(=O)(=O)c2ccccc2)CC1 was read as Shiga toxin inh -30, CHX counter -2, FMDV antiviral -8% and Sm TGR block -1%.
For COc1ccc(OC)c(CNC(=O)Nc2cn(CC(C)C)c(=O)c3ccccc23)c1 the results were FMDV antiviral -8% and Sm TGR block 6%.
COc1cccc(N2CCN(C(=O)c3cccc(NC(=O)c4nsc5ccccc45)c3)CC2)c1 was read as FMDV antiviral -25% and Sm TGR block 8%.
For COC(=O)c1c(C)oc2c1cc(NS(=O)(=O)c1ccc(C(=O)O)cc1)c1ccccc12 the results were Shiga toxin inh -7, CHX counter 1, FMDV antiviral -16% and Sm TGR block 50µM*.
Cc1cc2oc(C(=O)Nc3sc4c(c3C(=O)NCC3CCCO3)CCCC4)cc(=O)c2cc1C (stereo not given) was read as FMDV antiviral 5% and Sm TGR block -18%.
For O=c1[nH]c(=O)n(-c2ccccc2)c(O)c1/C=C1/C(c2ccccc2)=Nc2ccccc21 the results were Shiga toxin inh 30*, CHX counter 48*, FMDV antiviral inconclusive and Sm TGR block -15%.
CC(=Nc1ccccc1N)c1c(O)n(C)c(=O)n(C)c1=O was read as Shiga toxin inh 72*, CHX counter 24*, FMDV antiviral 11% and Sm TGR block -21%.
Screening Cc1ccnc2nc(NC(=O)c3ccccc3Cl)nn12 returned FMDV antiviral 8% and Sm TGR block -4%.
CC(C)C[C@H](NC(=O)[C@H](C)NC(=O)CNC(=O)[C@H](CCCCN)NC(=O)[C@H](CCCN=C(N)N)NC(=O)[C@H](C)NC(=O)[C@H](Cc1ccccc1)NC(=O)[C@@H](N)CCCN=C(N)N)C(=O)N[C@@H](CCCN=C(N)N)C(=O)N[C@@H](CCC(N)=O)C(=O)N[C@@H](CCCCN)C(=O)N[C@@H](CC(N)=O)C(=O)N[C@H](C(N)=O)C(C)C was read as Shiga toxin inh -4 and CHX counter -4.
For O=C(NCCc1ccccc1)c1nc2nc(-c3cccs3)cc(C(F)(F)F)n2n1 the results were Shiga toxin inh active, CHX counter 41*, FMDV antiviral 18% and Sm TGR block -2%.
`CCSc1ccc(-c2ccco2)nn1` gave Shiga toxin inh 85*, CHX counter 48*, FMDV antiviral 54% and Sm TGR block 13µM*.
Screening Cc1cc(C(=O)N2CCc3c([nH]c4ccccc34)C2c2cccc(Cl)c2)nn1C (stereo not given) returned Shiga toxin inh 50*, CHX counter 45*, FMDV antiviral 0% and Sm TGR block 39%.
